# JMJD2A Tudor: qHTS Assay for Inhibitors of JMJD2A-Tudor Domain; 390,000 compounds, 4.4% hits; AlphaScreen JMJD2A-Tudor / H3K4me3 peptide binding; Potency, µM (doses to about 114 µM), for inactives: top-dose activity change, negative = inhibition, usual class: inhibitors; Lysine-specific demethylase 4A (Homo sapiens), O75164; further: on the % scale 0 is the no-effect control and ±100 the full control effect; nearly all actives have a fitted effect of over 50% in size
# VDR inhibitor: Inhibitors of the vitamin D receptor (VDR): qHTS. Vitamin D3 receptor (Homo sapiens), P11473. VDR-SRC2-3 peptide fluorescence polarization, 2 h. Potency, µM, without a hit: max response, negative = inhibition, usual class: inhibitors. 400,000 compounds, 0.93% hits. AID 504847, 2011; further: on the % scale 0 is the no-effect control and ±100 the full control effect
# Target sequence (P11473 whole entry, looked up): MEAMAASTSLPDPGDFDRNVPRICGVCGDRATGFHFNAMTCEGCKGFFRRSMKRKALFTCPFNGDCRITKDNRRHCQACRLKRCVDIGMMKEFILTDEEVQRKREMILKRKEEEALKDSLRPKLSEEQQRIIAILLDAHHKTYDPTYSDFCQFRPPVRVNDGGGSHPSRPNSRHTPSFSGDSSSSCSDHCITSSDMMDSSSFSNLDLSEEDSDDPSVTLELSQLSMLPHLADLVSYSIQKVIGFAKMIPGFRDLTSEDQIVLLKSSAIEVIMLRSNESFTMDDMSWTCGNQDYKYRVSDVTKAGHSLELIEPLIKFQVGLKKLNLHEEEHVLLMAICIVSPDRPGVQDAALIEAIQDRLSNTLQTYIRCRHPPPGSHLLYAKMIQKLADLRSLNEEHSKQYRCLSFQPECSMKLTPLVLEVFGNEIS
#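 Compounds are added to VDR with labelled SRC2-3 coactivator peptide and held 2 h at room temperature. Inhibition of the VDR–peptide interaction is then read as a change in fluorescence polarization.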
# BAZ2B block: qHTS Assay for Inhibitors of BAZ2B; AID 504333, 2011; 360,000 compounds, 4.4% hits; Potency, µM (top dose mostly 114 µM), for the others: at the highest dose activity change, negative = inhibition, actives largely listed as inhibitors; Bromodomain adjacent to zinc finger domain protein 2B (Homo sapiens), Q9UIF8; AlphaScreen BAZ2B-H3K14Ac peptide displacement; further: on the % scale 0 is the no-effect control and ±100 the full control effect; nearly all actives have a fitted effect of over 60% in size
#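 AlphaScreen luminescence quantifies BAZ2B engagement of H3K14Ac peptide; the protein and biotinylated peptide are both at 50 nM final, buffer PBS pH 7.4 with 0.01% Tween-20, all steps at room temperature.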
# PLK1 PBD inh: qHTS for Inhibitors of PLK1-PDB (polo-like kinase 1 - polo-box domain): Primary Screen | Serine/threonine-protein kinase PLK1 (Homo sapiens), P53350 | Plk1 PBD binding of FITC phosphopeptide, fluorescence polarization | Potency, µM, inactives show max response, negative = inhibition, usual class: inhibitors | 360,000 compounds, 2.8% hits | AID 720504, 2013; further: series mostly up to about 57 µM; on the % scale 0 is the no-effect control and ±100 the full control effect; nearly all actives have a fitted effect of over 65% in size
# HP1b binding inh: HTS for Inhibitors of HP1-beta Chromodomain Interactions with Methylated Histone Tails | 390,000 compounds, 0.56% hits | Potency, µM (top dose mostly 114 µM), for the others: at the highest dose activity change, negative = inhibition, most hits filed as inhibitors | AlphaScreen HP1-beta / biotin-H3K9me3 peptide binding; further: nearly all actives have a fitted effect of over 70% in size
# Target sequence (P83916 whole entry, looked up): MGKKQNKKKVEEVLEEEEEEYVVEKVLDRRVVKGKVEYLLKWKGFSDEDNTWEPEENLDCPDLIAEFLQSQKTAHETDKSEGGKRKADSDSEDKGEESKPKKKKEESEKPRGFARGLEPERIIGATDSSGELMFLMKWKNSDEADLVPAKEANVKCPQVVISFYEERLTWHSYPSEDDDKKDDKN
#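 HP1-beta protein (50 nM final) preincubated 30 min at room temperature with biotinylated H3(1-18)K9me3 peptide (50 nM) in PBS pH 7.4, 0.01% Tween-20, then compound added for 30 min. AlphaScreen streptavidin donor/nickel chelate acceptor beads (10 ug/mL final), 30 min dark, luminescence read.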
# L3MBTL1 inh: qHTS Assay for the Inhibitors of L3MBTL1. Lethal(3)malignant brain tumor-like protein 1 (Homo sapiens), Q9Y468. 230,000 compounds, 0.66% hits. AlphaScreen L3MBTL1–H3K9me1 peptide binding. Potency, µM (titrated, usually from 57.1 µM), without a hit: at the top dose activity, negative = inhibition, most hits filed as inhibitors; further: on the % scale 0 is the no-effect control and ±100 the full control effect; nearly all actives have a fitted effect of over 60% in size
#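 L3MBTL1 (50 nM) pre-complexed 30 min with biotinylated H3(1-15)K9me1 peptide (75 nM), then compounds added for 30 min at room temperature; AlphaScreen streptavidin donor/nickel chelate acceptor beads (10 ug/mL final) read after 30 min dark incubation.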
# An asterisk follows results filed as active; ? = inconclusive; / = no result shown; [ ] = dose if it differs, or a comment. Only some compounds are listed: those with a hit (about 6.9% of all), similar ones and a draw of the others. The call rests on the fitted dose curve; in most records, active means well fitted curve in the direction sought with a large enough effect; inconclusive means small, poorly fitted or top-dose-only effect, or another doubt; inactive means no such curve, though single readings can be large; an effect the other way counts as inactive or inconclusive. Potency means the concentration at half of the fitted maximal effect.
SMILES,JMJD2A Tudor,VDR inhibitor,BAZ2B block,PLK1 PBD inh,HP1b binding inh,L3MBTL1 inh
Cc1cc(Nc2ccc(O)cc2)ccc1N,?,?,6.31µM*,/,11.2µM*,-19.1%
Cc1ccsc1C(=CCCN1CCC[C@@H](C(=O)O)C1)c1sccc1C,-6.5%,-3.8%,/,-13.2%,23.7%,/
Cc1ccc(C(=O)Nc2cccc(C(F)(F)F)c2)cc1NC(=O)c1csc(-c2ccncc2)n1,-26.1%,6.3%,-31.0%,-12.7%,26.0%,/
C#CCOC(=O)CN1C(=O)c2cccc3cccc(c23)C1=O,-13.3%,-6.6%,-4.7%,-7.6%,40.2%,7.5%
CCOC(=O)[C@]12CCCC=C1N(CCC1=CCCCC1)C(=O)[C@H](CC(=O)N1CCCC1)C2,/,/,/,-5.7%,/,/
O=C(O)c1ccccc1N/N=C/c1cc(Br)cc(Br)c1O,?,?,44.7µM*,21.2µM*,-24.3%,-1.9%
Cc1ccc(-c2nc(Nc3ccc(N4CCOCC4)cc3)c3ccccc3n2)cc1,39.8µM*,10.9%,31.6µM*,2.5%,?,-13.3%
COc1ccc(C2Nc3ccccc3C(=O)N2Cc2ccccn2)cc1COc1ccc(NC(C)=O)cc1 (stereo not drawn),56.2µM*,/,/,/,/,/
COc1ccc(Cl)cc1NC(=O)CCn1nc(C)cc1C,?,6.4%,70.8µM*,/,10.5%,/
Cc1ccc(Cl)cc1NC(=O)Cn1nnc2sc3c(c2c1=O)CCC(C(C)(C)C)C3 (stereo not drawn),-30.5%,5.0%,-16.6%,/,-2.6%,/
Cc1cc(OC(=O)c2ccccc2Br)cc(=O)n1C,-5.3%,-6.7%,-6.0%,21.2µM*,39.3%,-6.6%
O=C(OCc1ccccc1)N1C[C@H](O)[C@H](O)C[C@@H]1c1c(Cl)cccc1Br,/,/,/,-3.6%,/,/
CC(=O)c1cccc(NC(=O)Cc2cccs2)c1,-14.9%,17.0%,-8.0%,-7.3%,19.7%,-13.4%
N#CC1=C(c2ccccc2)/C(=C/c2ccccc2)OC1=O,?,?,22.4µM*,1.06µM*,?,/
C=CCn1c(C)cc(-c2csc(NC)n2)c1C,39.8µM*,11.8%,/,-8.5%,?,?
CO[C@H]1[C@H](O[C@H]2O[C@@H](C)[C@@H](O[C@@H]3C[C@](C)(O)[C@H](O)[C@H](C)O3)[C@@H](N(C)C)[C@@H]2O)[C@@H](CC=O)C[C@@H](C)[C@@H](O[C@H]2CC[C@H](N(C)C)[C@H](C)O2)/C=C\C=C/C[C@@H](C)OC(=O)C[C@H]1O,/,14.7%,/,/,/,/
CCOC(=O)c1sc(NC(=O)c2cc(-c3ccccc3)nc3ccccc23)c(C#N)c1C,-23.3%[11.4 µM],-19.0%,?,2.99µM*,?,-7.6%
CCCNC(=O)C1(C)CCN(CCOc2ccc(Cl)cc2)C1 (stereo not drawn),/,/,/,0.0%,/,/
Cc1cccc(NC(=S)N/N=C/c2cccn2Cc2ccc(F)cc2)c1,-17.5%,-2.5%,8.91µM*,0.9%,-3.6%,/
Cc1ccc2oc(C(=O)N3CCN(c4cccc(C)n4)CC3)c(C)c2c1,?,?,-34.9%,26.7µM*,-21.4%,-4.9%[2.29 µM]
CN(C(=O)CC1C(=O)NCCN1Cc1ccccc1F)C1CCOCC1 (stereo not drawn),-4.1%,3.1%,19.1%,-6.0%,23.3%,/
CCCOc1ccc(/C(O)=C2/C(=O)C(=O)N(CCOC)C2c2cccnc2)cc1 (stereo not drawn),/,/,-9.3%,/,/,13.9%
COc1ccc(/C=N/NC(=O)c2cccnc2)cc1CN1CCCc2ccccc21,35.5µM*,-11.8%,39.8µM*,-15.0%,44.7µM*,/
O=S(=O)(NCCc1csc2nc(-c3ccc(Cl)cc3)nn12)c1ccc(Oc2ccccc2)cc1,-2.9%,7.3%,-1.7%,/,33.5%,/
Cn1cc(P(=O)(N2CCOCC2)N2CCOCC2)cc1P(=S)(N1CCOCC1)N1CCOCC1,-12.1%,?,0.7%,10.6µM*,2.0%,5.1%
SMILES,JMJD2A Tudor,VDR inhibitor,BAZ2B block,PLK1 PBD inh,HP1b binding inh,L3MBTL1 inh
COc1cc(OC)c(CN2CCN(c3ccc(F)cc3)CC2)cc1Br,2.51µM*,-16.2%,50.1µM*,-5.8%,-63.4%,-6.8%
O=S(=O)([O-])CCC[N+]1(CC#Cc2ccccc2)CCCCC1,?,?,-16.1%,4.74µM*,11.9%,/
O=C(N/N=C\c1cccc(Cl)c1)c1ccc(Cn2cccn2)o1,-2.6%,-6.0%,-5.7%,8.9%,23.4%,4.4%
Cc1nc2cnc(N3CCN(C)CC3)nc2n(C2CC2)c1=O,/,5.2%,/,/,/,/
CC[N+]1(C)CCC(O)(c2ccc(OC)cc2)C(C(=O)c2ccc(OC)cc2)C1 (stereo not drawn),89.1µM*,?,/,6.7µM*,-4.8%,/
CCOCc1cc(CN2CCN(c3ccccc3OC)CC2)c(O)c2ncccc12,22.4µM*,5.3%,5.62µM*,/,32.4%,/
O=C(CSc1nc2ccccc2s1)Nc1cc(S(=O)(=O)N2CCOCC2)ccc1O,50.1µM*,?,?,10.6µM*,-28.5%,-28.2%
Cc1ccccc1C(=O)NCC(c1ccc(N(C)C)cc1)N1CCCC1 (stereo not drawn),?,10.0%,?,/,-19.4%,/
COc1ccc(CNc2ncncc2-c2ccccc2C(F)(F)F)c(OC)c1,/,-18.8%,/,/,/,/
C=CCCC(=O)Nc1nc(C)c(-c2csc(Nc3cc(OC)ccc3OC)n2)s1,35.5µM*,-15.9%,50.1µM*,-17.0%,?,-24.7%
CCOc1ccc(NC(=O)CCS(=O)(=O)c2cccc3nonc23)cc1,-3.4%,-6.1%,-9.6%,/,24.8%,/
O=S1(=O)CCOC[C@H](CC2CCCCC2)N1Cc1ccccc1,-10.3%,-1.7%,-0.7%,0.4%,64.9%,2.7%
COc1ccc(-c2cc(-c3n[nH]c(=S)n3-c3ccccc3Cl)[nH]n2)cc1,-19.6%,4.7%,-34.9%,-13.7%,19.5%,-16.7%
CCC(=O)NC(=S)Nc1cccc(NC(=O)c2ccccc2Cl)c1,-6.2%[11.4 µM],-5.9%,-1.1%,26.7µM*,-0.7%,0.5%
CC1(C)CC(NC(=S)NCc2ccc3c(c2)OCO3)CC(C)(C)N1,/,/,56.2µM*,/,/,-1.6%
Oc1c(C(c2ccc(Cl)cc2)N2CCC3(CC2)OCCO3)sc2nc(-c3ccco3)nn12 (stereo not drawn),-2.9%,21.0%,-23.8%,/,34.8%,/
